Experimental data: PubChem BioAssay (EPA / NIEHS)
Inconclusive results are not listed. Activity calls are given as the source filed them. The calls were made as follows, unless noted: active = hit-call score of the fitted dose curve at least 0.9, where 1 is the maximum; inactive = score below 0.9.

What was measured:
[1] = molecular target: Cellular tumor antigen p53 (Homo sapiens) (UniProt P04637); experiment: ATG_p53_CIS: Attagene CIS-FACTORIAL HepG2 Assay for human p53 Transcription Factor (AID 2282994); conditions: HepG2 p53 cis-element reporter, Attagene mRNA; actives raise or lower the signal
How it was run: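 Endogenous p53 activity read in transiently transfected HepG2 from a cis-element-driven reporter transcript after 24 h exposure. RNA reverse-transcribed, PCR-amplified, fluorescently labelled and sized by capillary electrophoresis; gain or loss fitted against DMSO baseline.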

[2] = BSK_3C_TissueFactor: BioMAP Diversity Plus: 3C Assay for Tissue Factor Biomarker Activity (AID 2282997); conditions: BioMAP 3C HUVEC, tissue factor biomarker readout; actives raise or lower the signal
How it was run: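 HUVEC, 3C system, 24 h post-dose; Tissue Factor by ELISA; bidirectional fit vs DMSO baseline.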

[3] = BSK_3C_uPAR: BioMAP Diversity Plus: 3C Assay for Urokinase-type plasminogen activator receptor (uPAR) Biomarker Activity (AID 2282998); conditions: BioMAP 3C HUVEC, uPAR biomarker ELISA; actives raise or lower the signal
How it was run: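 Primary human umbilical vein endothelial cells, 3C system; surface uPAR measured by ELISA 24 h after dosing. Cytotoxicity via SRB total protein in parallel cultures; bidirectional fit against DMSO.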

[4] = BSK_3C_VCAM1: BioMAP Diversity Plus: 3C Assay for Vascular cell adhesion molecule 1 (VCAM1) Biomarker Activity (AID 2282999); conditions: BioMAP 3C HUVEC, VCAM1 ELISA, cytokine-stimulated; actives raise or lower the signal
How it was run: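 Vascular primary endothelium (human umbilical vein) was exposed to chemicals and assayed 24 h later. VCAM-1 levels came from ELISA, with DMSO serving as baseline for bidirectional fitting.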

[5] = BSK_4H_Eotaxin3: BioMAP Diversity Plus: 4H Assay for Eotaxin 3 Biomarker Activity (AID 2283000); conditions: primary human endothelial cells (HUVEC); actives raise or lower the signal
How it was run: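 Readout is Eotaxin-3 (CCL26) level by ELISA in primary human umbilical vein endothelial cells harvested 24 h after chemical exposure; activity fitted in both directions against DMSO control.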

[6] = molecular target: human Peroxisome Proliferator-activated Receptor delta (PPARd), PPARD (gene 5467) (UniProt Q03181); experiment: ATG_PPARd_TRANS: Attagene TRANS-FACTORIAL HepG2 Assay for human Peroxisome Proliferator-activated Receptor delta (PPARd) (AID 2283002; active = hit-call score of the fitted dose curve at least 0.9, where 1 is the maximum)
How it was run: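 Multiplexed trans-activation format: HepG2 liver cells expressing exogenous NR-Gal4 chimeras and GAL4-UAS reporters were exposed for 24 h. Reporter mRNA was detected by RT-PCR with capillary electrophoresis fluorescence; activity fitted as gain of signal relative to DMSO.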

[7] = read-out: Intercellular Adhesion Molecule 1 (ICAM1), ICAM1 (gene 3383); experiment: BSK_3C_ICAM1: BioMAP Diversity Plus: 3C Assay for Intercellular Adhesion Molecule 1 (ICAM1) Biomarker Activity (AID 2283003); conditions: primary human endothelial cells (HUVEC); actives raise or lower the signal
How it was run: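 ELISA readout of ICAM1 in human umbilical vein endothelial cells in the 3C system, taken 24 h post-dose. Gain or loss of signal versus DMSO was fitted in both directions, with SRB total-protein staining run in parallel.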

[8] = molecular target: human Peroxisome Proliferator-activated Receptor alpha (PPARa), PPARA (gene 5465) (UniProt Q07869); experiment: ATG_PPARa_TRANS: Attagene TRANS-FACTORIAL HepG2 Assay for human Peroxisome Proliferator-activated Receptor alpha (PPARa) (AID 2283001; active = hit-call score of the fitted dose curve at least 0.9, where 1 is the maximum;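 as to AC50: potency for gain of reporter signal over DMSO so agonist or activator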)
How it was run: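 Cells (HepG2) are transfected with multiple reporter transcription units, exposed to chemical for 24 h, then total RNA is reverse-transcribed and amplified. Labelled products are quantified by capillary electrophoresis; induction is referenced to DMSO.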

[9] = molecular target: human Retinoic Acid Receptor beta (RARb), RARB (gene 5915) (UniProt P10826); experiment: ATG_RARb_TRANS: Attagene TRANS-FACTORIAL HepG2 Assay for human Retinoic Acid Receptor beta (AID 2283004; active = hit-call score of the fitted dose curve at least 0.9, where 1 is the maximum)
How it was run: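 Readout is reporter mRNA induction: RNA reverse-transcribed, PCR-amplified, FAM-labelled, HpaI-cut and resolved by capillary electrophoresis. Transiently transfected HepG2 cells carrying exogenous NR–Gal4 chimeras were dosed for 24 h; activity fitted upward relative to DMSO.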

[10] = molecular target: Retinoic acid receptor alpha (Homo sapiens) (UniProt P10276); experiment: ATG_RARa_TRANS: Attagene TRANS-FACTORIAL HepG2 Assay for human Retinoic Acid Receptor alpha (RARa) (AID 2283005; active = hit-call score of the fitted dose curve at least 0.9, where 1 is the maximum)
How it was run: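 HepG2 cells transiently transfected with multiple reporter units expressing chimeric RARα-GAL4 fusion, with GAL4-UAS-driven reporters. After 24 h compound exposure, reporter mRNA induction quantified by RT-PCR and capillary electrophoresis with fluorescent labeling; gain-of-signal fitted relative to DMSO control.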

Measured: AC50

Chain of human Peroxisome Proliferator-activated Receptor delta (PPARd), PPARD (gene 5467) (Q03181 whole entry, looked up, the tested form may be a part): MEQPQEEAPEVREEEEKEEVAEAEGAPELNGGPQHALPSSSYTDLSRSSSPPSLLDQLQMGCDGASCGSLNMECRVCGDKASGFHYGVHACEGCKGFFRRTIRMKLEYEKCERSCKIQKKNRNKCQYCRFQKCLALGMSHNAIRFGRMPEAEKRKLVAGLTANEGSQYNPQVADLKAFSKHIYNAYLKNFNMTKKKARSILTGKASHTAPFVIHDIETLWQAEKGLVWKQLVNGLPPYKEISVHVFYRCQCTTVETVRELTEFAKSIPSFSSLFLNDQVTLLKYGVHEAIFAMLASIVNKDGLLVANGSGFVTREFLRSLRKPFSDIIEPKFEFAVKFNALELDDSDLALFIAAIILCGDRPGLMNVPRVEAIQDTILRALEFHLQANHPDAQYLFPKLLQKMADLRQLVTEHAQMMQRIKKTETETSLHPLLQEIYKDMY
Chain of human Peroxisome Proliferator-activated Receptor alpha (PPARa), PPARA (gene 5465) (Q07869 whole entry, looked up): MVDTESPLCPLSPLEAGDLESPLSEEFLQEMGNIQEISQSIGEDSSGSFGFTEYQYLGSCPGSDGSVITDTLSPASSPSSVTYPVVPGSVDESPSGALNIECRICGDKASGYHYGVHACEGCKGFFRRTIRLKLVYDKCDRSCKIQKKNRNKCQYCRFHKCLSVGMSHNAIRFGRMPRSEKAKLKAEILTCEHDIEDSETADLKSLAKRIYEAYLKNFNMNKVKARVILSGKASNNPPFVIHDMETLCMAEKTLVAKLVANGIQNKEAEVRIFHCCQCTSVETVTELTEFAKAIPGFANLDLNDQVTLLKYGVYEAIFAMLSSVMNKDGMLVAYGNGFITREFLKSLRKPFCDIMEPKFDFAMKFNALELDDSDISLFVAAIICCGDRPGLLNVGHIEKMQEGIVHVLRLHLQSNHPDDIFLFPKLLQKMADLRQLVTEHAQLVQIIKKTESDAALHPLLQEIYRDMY
Chain of Cellular tumor antigen p53 (Homo sapiens) (P04637 whole entry, looked up): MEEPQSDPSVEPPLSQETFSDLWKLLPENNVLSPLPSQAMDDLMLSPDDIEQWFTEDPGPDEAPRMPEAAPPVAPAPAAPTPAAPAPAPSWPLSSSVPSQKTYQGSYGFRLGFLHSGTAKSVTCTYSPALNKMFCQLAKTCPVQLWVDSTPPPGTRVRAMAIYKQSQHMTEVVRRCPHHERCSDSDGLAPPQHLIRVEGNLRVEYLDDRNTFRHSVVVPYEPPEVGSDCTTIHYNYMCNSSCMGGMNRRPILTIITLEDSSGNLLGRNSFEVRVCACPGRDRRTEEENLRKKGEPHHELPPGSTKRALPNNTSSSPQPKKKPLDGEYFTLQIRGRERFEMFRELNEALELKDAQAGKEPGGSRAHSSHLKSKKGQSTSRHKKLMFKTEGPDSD
Chain of Retinoic acid receptor alpha (Homo sapiens) (P10276 whole entry, looked up, the tested form may be a part): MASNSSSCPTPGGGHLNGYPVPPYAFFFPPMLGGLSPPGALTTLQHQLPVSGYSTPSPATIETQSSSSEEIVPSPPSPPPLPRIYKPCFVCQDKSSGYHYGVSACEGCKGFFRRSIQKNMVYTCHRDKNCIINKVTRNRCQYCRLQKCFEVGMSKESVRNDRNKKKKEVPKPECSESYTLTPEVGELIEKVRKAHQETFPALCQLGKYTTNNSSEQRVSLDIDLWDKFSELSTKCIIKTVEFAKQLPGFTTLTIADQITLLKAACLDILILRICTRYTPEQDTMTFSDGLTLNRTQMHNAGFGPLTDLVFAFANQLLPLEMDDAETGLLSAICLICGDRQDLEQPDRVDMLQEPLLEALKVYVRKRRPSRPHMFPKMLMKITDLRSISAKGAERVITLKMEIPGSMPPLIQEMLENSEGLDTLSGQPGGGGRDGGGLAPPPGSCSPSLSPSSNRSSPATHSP
Chain of human Retinoic Acid Receptor beta (RARb), RARB (gene 5915) (P10826 whole entry, looked up, the tested form may be a part): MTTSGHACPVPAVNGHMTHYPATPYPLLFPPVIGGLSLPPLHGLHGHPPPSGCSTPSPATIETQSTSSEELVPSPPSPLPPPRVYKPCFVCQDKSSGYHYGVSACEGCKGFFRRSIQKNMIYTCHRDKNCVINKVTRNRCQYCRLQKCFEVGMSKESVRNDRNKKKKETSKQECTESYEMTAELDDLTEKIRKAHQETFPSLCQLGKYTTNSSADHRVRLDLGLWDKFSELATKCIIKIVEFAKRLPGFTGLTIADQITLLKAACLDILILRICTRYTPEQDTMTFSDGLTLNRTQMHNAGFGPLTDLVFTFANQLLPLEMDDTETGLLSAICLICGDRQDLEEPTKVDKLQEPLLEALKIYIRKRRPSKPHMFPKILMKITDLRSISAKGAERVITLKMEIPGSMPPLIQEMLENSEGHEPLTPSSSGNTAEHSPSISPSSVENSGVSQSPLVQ

CCCCCCCCCCCCc1ccccc1
inactive: [1] | [2] | [3] | [4] | [6] | [7]
active: [5] 26.6 µM

COc1ccc(/C=C/S(=O)(=O)NC(=O)c2ccc(C)cc2Cl)cc1
inactive: [1] | [2] | [3] | [4] | [5] | [8] | [6] | [7]

Fc1ccccc1[C@@H](F)COC1CCC(Nc2ncnc3[nH]ncc23)CC1 (stereo partly specified)
active: [2] 35.2 µM | [3] 15.2 µM | [5] 23.6 µM
inactive: [1] | [4] | [6] | [7]

CC(C)=CCC/C(C)=C/CO
inactive: [1] | [2] | [3] | [4] | [5] | [8] | [7] | [9]

O=C(OC[C@H]1O[C@@H](OC(=O)c2cc(O)c(O)c(OC(=O)c3cc(O)c(O)c(O)c3)c2)[C@H](OC(=O)c2cc(O)c(O)c(OC(=O)c3cc(O)c(O)c(O)c3)c2)[C@@H](OC(=O)c2cc(O)c(O)c(OC(=O)c3cc(O)c(O)c(O)c3)c2)[C@@H]1OC(=O)c1cc(O)c(O)c(OC(=O)c2cc(O)c(O)c(O)c2)c1)c1cc(O)c(O)c(OC(=O)c2cc(O)c(O)c(O)c2)c1
active: [2] 7.77 µM | [4] 11.2 µM | [5] 8.95 µM
inactive: [1] | [3] | [8] | [7] | [9] | [10]

Oc1ccc2c(c1)-c1ccccc1C2
active: [2] 0.791 µM | [3] 14.4 µM | [5] 23.3 µM
inactive: [1] | [4] | [8] | [6] | [7]

O=C(O)c1cccc(Oc2ccccc2)c1
inactive: [1] | [2] | [3] | [4] | [5] | [8] | [7] | [9]

O=P(OC(CCl)CCl)(OC(CCl)CCl)OC(CCl)CCl
active: [1] 39.3 µM | [2] 8.26 µM
inactive: [3] | [4] | [5] | [8] | [7]

CCCCCCCCO
inactive: [1] | [2] | [3] | [4] | [5] | [8] | [7] | [9]

Cn1cnc([N+](=O)[O-])c1Sc1ncnc2nc[nH]c12
inactive: [1] | [2] | [3] | [4] | [5] | [6] | [7] | [9] | [10]
active: [8] 26.4 µM

Cc1ccc(N)cc1O
inactive: [1] | [2] | [3] | [4] | [8] | [6] | [7] | [9]
active: [5] 20 µM

O=c1n(CC2CO2)c(=O)n(CC2CO2)c(=O)n1CC1CO1 (stereo unspecified)
inactive: [8] | [6] | [7]
active: [1] 24.7 µM | [2] 11.3 µM | [3] 20 µM | [4] 26.3 µM | [5] 23.2 µM

CCOC(=O)CC(CC(=O)OCC)(OC(C)=O)C(=O)OCC
inactive: [1] | [2] | [3] | [4] | [5] | [8] | [7] | [10]

Nc1ccc(Nc2ccccc2)cc1
inactive: [1] | [3] | [8] | [7] | [9]
active: [2] 0.903 µM | [4] 4.54 µM | [5] 3.97 µM

O=C1CCCCCN1
inactive: [1] | [2] | [3] | [4] | [5] | [6] | [7] | [9] | [10]
active: [8] 3.37 µM

O=C(NS(=O)(=O)/C=C/c1ccccc1)c1ccc(F)cc1Cl
inactive: [1] | [2] | [3] | [4] | [5] | [8] | [7]

CCC(C)(C)C(=O)O[C@H]1C[C@@H](C)C=C2C=C[C@H](C)[C@H](CC[C@@H]3C[C@@H](O)CC(=O)O3)[C@H]21
inactive: [1] | [8] | [6] | [7]
active: [2] 20 µM | [3] 16.9 µM | [4] 29.9 µM | [5] 34.5 µM

CCc1cc(SCc2sc(-c3ccc(C(F)(F)F)cc3)nc2CN2CCN(c3ccc(OC)cc3)CC2)ccc1OCC(=O)O
active: [2] 12.4 µM | [3] 7.74 µM | [4] 27.7 µM | [5] 10.9 µM | [8] 0.0501 µM | [6] 0.00449 µM | [7] 29.9 µM
inactive: [1]

Cc1[nH]cnc1C[C@H]1CCc2c(C)c3ccccc3n2C1=O
active: [1] 7.45 µM | [3] 27.4 µM | [5] 29.6 µM
inactive: [2] | [4] | [8] | [6] | [7] | [10]

CCCCCCc1ccc(O)cc1O
inactive: [1] | [8]
active: [2] 33.8 µM | [3] 31.8 µM | [4] 34.3 µM | [5] 32.2 µM
